Screening data: PubChem BioAssay, several laboratories
Sampled rows, rich in hits. Any-hit rate of the full collection: about 2.8%.
LMP1 NFkB inh = inhibitors of Epstein-Barr LMP1-induced NF-kappaB reporter | LMP1-induced NF-kappaB luciferase reporter cells, luminescence | inhibition, % at 12.5 µM | hit rate 0.69% among 350,000 | AID 504558; in the data active means inhibition above about 41%;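 further: 0% = neutral control wells and 100% = reference inhibitor control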
Peg3 prom inh = Peg3 promoter activity inhibition; inhibition, % at 20 µM; HeLa PEG-Prom luciferase reporter, luminescence, overnight; hit rate 1.7% among 360,000; AID 588405;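 active means inhibition of at least 50% at 20 µM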
HIF-2a inh = inhibitors of HIF-2a | 786-0 RCC cells HIF-2a reporter, luciferase luminescence, overnight | inhibition, % at 18.8 µM | hit rate 0.72% among 360,000;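 active means inhibition of the luminescence signal of 40% or more relative to plate controls, in a single-dose primary screen at 18.75 µM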
TRPM1 prom inh = reduces MITF-dependent TRPM1 promoter luciferase signal; SK-MEL-5 TRPM1 promoter luciferase, 24 h; inhibition, % at 12.5 µM; hit rate 0.83% among 330,000;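 active means mean inhibition across replicates of 60% or more, whatever share of single replicates reaches that level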
Shn3 3UTR inh = Schnurri-3 reporter inhibition in Clone20 osteoblasts; inhibition, % at 12.5 µM; Clone20 osteoblast Shn3 3'UTR firefly luciferase, 24 h; hit rate 0.52% among 360,000;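 active means mean inhibition of at least 75% with every replicate also reaching 75%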;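 further: 0% = median of neutral control wells and 100% = pilot-screen positive control compound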
PAX8 inh HTS = PAX8 transcriptional activity inhibition | RMG-I TPO-luciferase reporter, SteadyGlo, 24 h | inhibition, % at 12.6 µM | hit rate 1.2% among 360,000;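 active means mean replicate inhibition at least 60% with every replicate also reaching 60%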;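 further: luciferase light reporting Pax8 driven TPO promoter activity; plate controls were median of neutral control wells for no effect and mitoxantrone controls for full effect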
Numbers without * were called inactive; u = inconclusive; x = no result given.

SMILES	LMP1 NFkB inh	Peg3 prom inh	HIF-2a inh	TRPM1 prom inh	Shn3 3UTR inh	PAX8 inh HTS
O=C(Nc1cccc(C2=NCCN2)c1)Nc1cccc(C2=NCCN2)c1	0	-14	-5	8	-11	99*
COc1ccc(-c2cc(C#N)nc(Oc3ccc(Cl)cc3)n2)cc1	0	19	11	-10	-5	-9
C[C@@H]1CN([C@@H](C)CO)C(=O)c2cccc(NS(=O)(=O)c3ccc(F)cc3)c2O[C@@H]1CN(C)Cc1ccc2c(c1)OCO2	x	x	x	x	x	4
CN1C(=O)c2cc(NC(=O)c3ccccc3Cl)ccc2OC[C@@H]2O[C@@H](CC(=O)O)CC[C@@H]21	x	x	x	x	x	-9
CCCNC(=O)N1C[C@H]2[C@@H](c3ccccc31)[C@H](CO)N2Cc1ccccc1F	x	x	x	x	x	1
C/C(Cl)=C\C[N+](C)(C)CC(=O)OCCc1ccccc1	x	-3	19	x	0	-1
Cc1ccc(S(=O)(=O)Nc2ccc3c(c2)C(=O)N([C@H](C)CO)C[C@@H](C)[C@@H](CN(C)S(=O)(=O)c2ccccc2)OCCCC[C@@H](C)O3)cc1	x	x	x	x	x	26
O=C(Nc1ccc(C(F)(F)F)cc1)N[C@H]1CC[C@@H](CC(=O)N2CCCCC2)O[C@@H]1CO	x	x	x	x	x	33
CCCCC(=O)NC(c1ccco1)c1cc(Cl)c2cccnc2c1O (stereo not given)	31	49	35	6	78	54
C[C@H](CO)N1C[C@H](C)[C@@H](CN(C)Cc2ccc(Oc3ccccc3)cc2)OCc2ccccc2-c2c(n(C)c3ccccc23)C1=O	x	x	x	x	x	89*
CC[C@H](C)C1OC(=O)[C@@H](C)[C@@H](CC)NC(=O)[C@H](C)N(C)C(=O)C(C)(C)C(=O)C(C)NC(=O)[C@H](Cc2ccc(OC)cc2)N(C)C(=O)[C@H](C(C)C)N(C)C(=O)CNC(=O)[C@H](CC(C)C)N(C)C(=O)CNC1=O (stereo not given in full)	x	92*	34	x	70	x
N#CC1=C(N)Oc2cc(N)ccc2C1c1cccc(Br)c1 (stereo not given)	20	4	17	15	-2	64*
CCCCCCC(=O)N(O)C1CC(=O)N(Cc2ccccc2)C1=O (stereo not given)	52*	35	-83	5	-23	x
CCc1ccc2[nH]c3nc(N/N=C/c4ccc(O)cc4O)nnc3c2c1	14	42	15	24	55	105*
Cc1cc([N+](=O)[O-])ccc1-c1ccc(/C=N/NC(=O)c2ccc(Br)o2)o1	-1	111*	-2	2	15	6
COc1ccc(CN(C)C[C@H]2OCCCC[C@@H](C)Oc3ccc(NC(=O)Nc4ccc5c(c4)OCO5)cc3C(=O)N([C@@H](C)CO)C[C@H]2C)cc1	x	x	x	x	x	11
COC(=O)C1=C(C)N(Cc2ccccc2)C(=NCCc2cccnc2)N[C@H]1c1ccccc1	3	-22	-2	-9	15	x
O=C(CCl)NNC(=O)c1c(O)c2ccccc2[nH]c1=O	-10	58*	-26	4	0	-4
N#C[C@@H]1[C@@H](c2ccc(-c3cccnc3)cc2)[C@H](CO)N1C(=O)C1CC1	x	x	x	x	x	19
Oc1ccccc1C=NNC(=S)Nc1ccc(F)cc1	30	-124	-155	5	90*	-34
O=C(c1ccc([N+](=O)[O-])o1)N1CCN(c2nc3c(F)cc(F)cc3s2)CC1	-24	-5	-24	79*	26	-18
Cc1nc(Nc2nc3c(c(=O)[nH]2)CCC3)nc2ccccc12	-20	86*	-82	15	-22	x
Cc1ccccc1Cn1ccc(NC(=O)c2nn(C)cc2[N+](=O)[O-])n1	-15	-62	2	11	4	72*
COc1cccc(O)c1CN1CCC(C(=O)Nc2ccc(Oc3cccnc3)cc2)CC1	1	22	21	18	29	21
CS(=O)(=O)c1nc(-c2ccccc2)cc(C(F)(F)F)n1	30	104*	94*	95*	95*	x
SMILES	LMP1 NFkB inh	Peg3 prom inh	HIF-2a inh	TRPM1 prom inh	Shn3 3UTR inh	PAX8 inh HTS
O=C(N=Nc1c(O)[nH]c2ccc(Cl)cc12)c1cc(-c2cccs2)nc2ccccc12	1	70*	-18	19	10	-14
CN1CCN(CC(=O)c2cc(C(C)(C)C)c(O)c(C(C)(C)C)c2)CC1	86*	9	5	-11	-4	-4
COc1ccc(NS(=O)(=O)c2ccc(N3CCCC3)c(NC(=S)Nc3ccc(SC(F)F)cc3)c2)cc1	9	-7	-6	-5	40	101*
C[C@@H]1CN([C@H](C)CO)C(=O)c2cc(NC(=O)Nc3ccc(F)cc3)ccc2O[C@@H](C)CCCCO[C@@H]1CN(C)Cc1ccc(C(=O)O)cc1	x	x	x	x	x	14
COc1ccc(C(=O)NN(C)c2nc(C(F)(F)F)nc3ccccc23)cc1	9	2	36	41	34	94*
FC(F)(F)c1cc(N2CCNCC2)c2ccccc2n1	15	8	20	6	19	7
CCCCNc1c(-c2cccc(-c3ccc(OC)cc3)c2)nc2cc(C)ccn12	9	89*	-81	6	87*	3
O=C(c1ccccc1)N1[C@H](CO)[C@H](c2ccccc2)C12CN(Cc1nccs1)C2	x	x	x	x	x	0
Cc1ccc(-n2c(C)cc(C(=O)COC(=O)c3ccc[nH]c3=O)c2C)cc1C	-2	-221	7	-1	27	-95
CN(C)C(=O)C[C@@H]1CC[C@@H](NC(=O)C2CCOCC2)[C@@H](CO)O1	x	x	x	x	x	4
CCC(=O)N1CCN(c2ccccc2NC(=O)COc2cc(C)ccc2C(C)C)CC1	4	52*	5	6	21	x
CN(C)CCCN(C(=O)c1ccc(Br)s1)c1nc2cc3c(cc2s1)OCCO3	-25	-25	-53	17	-17	-30
Cc1nc(NC(=O)/C=C/c2ccccc2)n[nH]1	-45	92*	21	u	-19	44
O=C(CCS(=O)(=O)Cc1ccccc1)Nc1nnc(C(F)(F)F)s1	10	-62	-20	-10	11	38
CCOC(=O)c1c(NC(=O)C(=O)N/N=C/c2ccccc2O)sc2c1CCCCC2	11	44	-1	u	94*	55
N#C[C@H]1[C@@H](c2ccc(C3=CCCC3)cc2)[C@H](CO)N1C(=O)NC1CCCC1	x	x	x	x	x	6
CCCCCCCCCCOC(=O)Cn1c(COc2ccccc2C)[n+](C)c2ccccc21	18	107*	2	5	u	x
O=C(NCCc1csc(-c2cccnc2)n1)c1ccccc1	1	-52	-42	-17	-7	-31
COc1cc(C(=O)NC(=S)N(CCc2ccccc2)CCc2ccccc2)cc(OC)c1OC	26	44	29	17	60	75*
